# A selection: hits, their analogues and other compounds. The true share with any hit is near 1%.
# Mtb hypoxia rep = inhibitors of hypoxia-regulated fluorescent reporter in Mycobacterium tuberculosis | fluorescence inhibition, % (test concentration not listed) | hit rate 0.1% among 300,000 | M. tuberculosis hypoxia-regulated fluorescent reporter, fluorescence; in the data active = fluorescence inhibition mostly above about 23%, no sharp cut-off; inactive = mostly below about 17%
# ugtP null kill = growth inhibition of S. aureus ugtP deletion strain; S. aureus RN4220 ugtP deletion, OD600 growth, 16 h; growth inhibition, % (concentration not given with the values); hit rate 0.54% among 330,000; in the data active = growth inhibition above about 68%;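 note: plate controls were untreated wells for no effect and antibiotic for full effect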
# SSB-PriA inh = K. pneumoniae PriA-SSBct interaction inhibition; AlphaScreen SSBct-PriA binding, biotinylated peptide; hit rate 0.6% among 430,000; inhibition, % at 33 µM; in the data active = inhibition mostly above about 37%, no sharp cut-off; inactive = mostly below about 20%;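 note: plate controls were negative control peptide for no effect and reference peptide for full effect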
# Mtb betalactam = beta-lactam sensitization of Mtb H37Rv; inhibition, % at 25 µM; M. tuberculosis H37Rv growth with meropenem, percent inhibition; hit rate 0.27% among 330,000; call rule not given here;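 note: growth measured after seven days incubation then overnight dye step; 0% = bacteria only wells and 100% = bacteria with antibiotic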
# Sa RN4220 lethal = kills Staphylococcus aureus RN4220; S. aureus RN4220 growth, OD600, 16 h; inhibition, % (test concentration not listed); hit rate 0.33% among 330,000; in the data active = inhibition above about 85%;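 note: plate controls were untreated cells for no effect and reference antibiotic for full effect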
# * marks the source's active call; other numbers are inactive results; i = inactive; ? = inconclusive; . = not tested or not shown; + = active, no number; ! = not confirmed by another sample.
SMILES,Mtb hypoxia rep,ugtP null kill,SSB-PriA inh,Mtb betalactam,Sa RN4220 lethal
CC[n+]1ccccc1/C=C/c1ccc(N(C)C)cc1,.,6.7,-5.7,.,2.4
CCOC(=O)C(=NNc1ccccc1)c1csc(Nc2ccccc2)n1,-1.2,93.2*,1.3,.,92.2*
O=C(N1CCOCC1)N1CCCC(Cc2nc(C3CC3)no2)C1 (stereo not given),.,.,-13.0,.,.
O=S(=O)(NCCn1nc(C2CC2)cc1C1CC1)C1CC1,.,.,7.0,.,.
Cc1ccc(-n2nc(C)c(Sc3ccccc3[N+](=O)[O-])c2N)cc1,-10.0,32.0,39.3*,14.5,-4.6
Cn1c(-c2ccc(Cl)cc2)cnc1N,9.4,2.6,54.1*,8.1,4.5
Cc1cc(C(=O)Nc2nc(-c3ccccn3)cs2)c(C)o1,.,.,82.4*,.,.
Cc1ccc(CCC(=O)Nc2ccccc2I)o1,.,.,-3.0,.,.
Cc1ccc(-c2cc(-c3ccccc3)cc(-c3ccccc3)[n+]2-c2ccccc2)cc1,.,97.8*,11.3,100.0,93.7*
CCCCc1ccc(Nc2nc(Nc3ccc(F)cc3)nc(N3CCOCC3)n2)cc1,.,.,-2.0,.,.
CCC(=O)OCCNc1cc(SCCC(=O)OC)c2nonc2c1[N+](=O)[O-],23.4,14.3,5.3,100.0,14.0
Cc1ccc(S(=O)(=O)N2C(c3cccc(Cl)c3)CC=C(C(=O)O)C2c2cccc(Cl)c2)cc1 (stereo not given),13.7,59.5,.,.,31.9
O=C(NN=Cc1cc([N+](=O)[O-])ccc1O)c1ccncc1,14.0,75.0,0.6,.,86.1*
Cc1c(CCC(=O)O)c(=O)oc2c(C)c3occ(-c4ccc(Br)cc4)c3cc12,18.9,5.8,7.7,62.6,50.4
c1cnc2c(SCc3ccncc3)cccc2c1,.,.,32.8,.,.
NNC(=O)c1[nH]c2ccccc2c1-c1ccccc1,.,.,101.9*,38.1,.
CCC(C(=O)C(C)C(O)C(C)CCc1ccc(C)c(O)c1C(=O)O)C1O[C@](CC)(C2CC[C@](O)(CC)C(C)O2)CC1C (stereo not given in full),17.3,90.5*,.,.,98.6*
COC(=O)c1ccccc1C(=O)N1CCC(CSc2ccccn2)CC1,.,.,7.0,.,.
Clc1ccc(CSc2cccc3cccnc23)cc1Cl,.,.,46.1,.,.
O=C(NCCSc1ncc(-c2ccccc2)[nH]1)C(=O)Nc1ccccc1[N+](=O)[O-],.,.,42.0*,.,.
CCOc1ccc2nc(NC(=O)CCn3cnc4c(cnn4C(C)(C)C)c3=O)sc2c1,.,.,2.0,.,.
Cc1c(CC(=O)O)c(=O)oc2c(C)c3occ(-c4ccc(F)cc4)c3cc12,-1.4,99.6*,-2.1,5.4,95.0*
O=C(c1cccs1)N1CCc2ccc(NS(=O)(=O)Cc3ccccc3F)cc21,.,.,10.0,.,.
CCOc1ccc(/C=C2\SC(=S)N(NS(=O)(=O)c3ccc(C)cc3)C2=O)cc1OC,3.8,84.9,8.9,1.0,85.7*
Cc1ccc2nc(N(CCCN3CCOCC3)C(=O)C3CCCCC3)sc2c1,.,.,0.0,.,.
SMILES,Mtb hypoxia rep,ugtP null kill,SSB-PriA inh,Mtb betalactam,Sa RN4220 lethal
COC(=O)c1ccc(-c2ccco2)n1Cc1nc(-c2ccc(OC)c(OC)c2)oc1C,5.3,12.3,23.5,-9.3,-12.2
COc1ccccc1C(=O)NNC1=C(C(=O)C(F)(F)F)CCC1,-2.8,99.0*,8.6,33.5,100.6*
N/C(=N\N=Cc1ccc(Br)cc1)NN=Cc1ccc(Br)cc1,-16.8,100.4*,.,.,100.6*
O=C(Nc1nc(-c2ccccn2)cs1)c1ccccc1Br,.,.,91.0*,.,.
COc1ccc(NC(=O)C(=O)NC2CC2)cc1OC,.,.,-16.0,.,.
O=C1NC(=NN=Cc2cccs2)SC1Cc1ccc(Cl)c(Cl)c1 (stereo not given),.,.,2.1,.,.
CN(C)CCCN(C(=O)c1cc2cc([N+](=O)[O-])ccc2s1)c1nc2cc3c(cc2s1)OCO3,.,.,34.0,.,.
CN(CCO)c1cc(Sc2nc3ccccc3s2)c2nonc2c1[N+](=O)[O-],19.4,87.8*,7.6,?,57.1
Cc1c(NC(=O)C2CCN(c3ccc(=O)n(C)n3)CC2)c(=O)n(-c2ccccc2)n1C,.,.,-3.0,.,.
c1ccc(CNc2nc(-c3ccccn3)nc3ccccc23)cc1,3.7,13.1,64.2*,78.1,-1.1
Cc1ccc(C=NN=C2NC(=O)C(CC(=O)Nc3ccc(Cl)cc3)S2)o1 (stereo not given),.,.,-5.8,.,.
CN(C)C(C#N)c1ccccc1Br (stereo not given),.,.,31.0,.,.
CCC(Sc1ccc2nnc(-c3ccccn3)n2n1)C(=O)O (stereo not given),.,.,103.0*,.,.
Cc1nn(C)c(C)c1C(=O)N1CCC(c2ccc3c(c2)OCO3)C1 (stereo not given),.,.,-15.0,.,.
CC(C)Cc1cc(C(=O)NCc2ccco2)no1,.,9.1,95.5*,0.8,3.1
Fc1ccc(CON=CC2=C(Cl)c3ccccc3CC2)cc1,.,99.0*,-47.7,.,10.3
CCN(CC)CCN(C(=O)Cc1cccc2ccccc12)c1nc2cc3c(cc2s1)OCO3,.,.,35.0*,.,.
CC(=NNC(=O)c1ccccc1F)c1ccccn1,-6.5,-2.2,50.6*,.,8.6
CSC1CC2CCC(C1)N2C(=O)c1ccsc1 (stereo not given),.,.,94.0*,.,.
Oc1ccc(N=Nc2c(O)ccc3ccccc23)cc1,10.5,97.7*,87.9,96.9,86.4*
O=C(NCC1CCCN1c1ccccc1)c1c[nH]c2ccccc12 (stereo not given),.,.,53.0*,.,.
CCOC(=O)C1=C(COC(=O)c2ccc(C)c(S(=O)(=O)N3CCOCC3)c2)NC(=O)NC1C (stereo not given),6.6,10.7,-6.8,.,6.6
COc1cccc(C(=O)NNC2=C(C(=O)C(F)(F)F)CCC2)c1,-0.5,93.1*,1.4,15.2,-5.9
Cc1ccc(S(=O)(=O)N2C(c3ccc(Cl)c(Cl)c3)CC=C(C(=O)O)C2c2ccc(Cl)cc2)cc1 (stereo not given),12.0,90.2*,.,.,80.3
CCN1C(=O)C(C)(C)COc2ccc(NC(=O)c3ccccc3F)cc21,.,.,18.0,.,.
SMILES,Mtb hypoxia rep,ugtP null kill,SSB-PriA inh,Mtb betalactam,Sa RN4220 lethal
COc1ccccc1NCc1ccc(O)c2ncccc12,.,.,53.8,.,.
CSc1ncccc1C(=O)NCCC(O)C1CC1 (stereo not given),.,.,-3.0,.,.
N=C1SCC(=O)N1c1ncc(Cc2ccccc2F)s1,.,.,11.0,.,.
O=C(Cn1[nH]c(=O)ccc1=O)Nc1nc(-c2ccccn2)cs1,.,.,97.3*,.,.
O=C(CSc1cccc2cccnc12)NN=Cc1cccnc1,2.2,-2.8,83.4*,.,5.1
Cc1c(CC(=O)N[C@@H](C)C(=O)O)c(=O)oc2c(C)c3occ(-c4ccccc4)c3cc12,-3.0,99.8*,10.0,3.1,93.8*
O=[N+]([O-])c1ccc(N2CCOCC2)c2ncccc12,.,.,57.3,.,.
Oc1ccc(N=Nc2ccc3ccccc3c2)cc1,3.7,98.8*,74.5,25.3,98.8*
COc1ccc(C)cc1NCc1ccc([N+](=O)[O-])cc1,6.1,17.0,40.1*,-1.8,-0.8
O=C(c1ccno1)N(Cc1ccsc1)Cc1ccco1,.,.,-3.0,.,.
CCC1OC(=O)C(C)C(OC2C[C@@](C)(OC)C(O)C(C)O2)C(C)C(OC2OC(C)CC(N(C)C)C2O)[C@](C)(OC)CC(C)C(=O)C(C)C(O)[C@]1(C)O (stereo not given in full),.,100.0*,.,.,100.6*
O=c1cc(-c2ccccc2)[nH]n1-c1ccccc1,6.6,-0.6,10.0,.,5.9

# Compound activity (PubChem BioAssay)
